We go through twelve compounds from PubChem BioAssay (Tox21).

Several values for one entry are separate records, joined by “and”; a condition that tells them apart may be missing. Equal entries are not always repeated. Results filed as inconclusive are left out. Some structures have more than one record in an assay (separate samples or runs), and their calls can disagree. Activity calls are given as the source filed them. Unless noted, calls follow the shape of the dose curve; as a rule, active = well fitted curve in the direction sought with a large enough effect in the repeat runs; inconclusive = weak or mixed curves; inactive = no such curve, though single readings can be large; an effect the other way counts as inactive or inconclusive.

Experiment [1] is described as follows: qHTS assay to identify small molecule antagonists of the thyroid receptor (TR) signaling pathway - cell viability counter screen (AID 743064). Also: nearly all actives have a fitted effect of over 50% in size. A digest of the protocol:
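In-well cytotoxicity read by CellTiter-Fluor (30 min, 37 C) following 23.5 h exposure of GH3 cells bearing a TRE-luciferase sensor. Compounds were added alongside 1 nM (final) T3 to drive TR transactivation.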
For orientation: Quantitative high-throughput screening tests each substance at several concentrations.

Experiment [2] in a line: qHTS assay to identify small molecule antagonists of the thyroid receptor (TR) signaling pathway (AID 743065). Also: series mostly up to about 70 µM; nearly all actives have a fitted effect of over 55% in size. A digest of the protocol: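 Antagonism measured as loss of luciferase signal in GH3 cells stably carrying a TRE-luciferase reporter, co-treated with compound and T3 (1 nM final) for 23.5 h at 37 C. Viability was read in the same well by CellTiter-Fluor.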
Experiment [3] has as its system thyroid hormone receptor (rat, GH3 cells). Nature of the experiment: qHTS assay to identify small molecule agonists of the thyroid receptor (TR) signaling pathway (AID 743066; calls by dose curve; also: potency is read from the fitted curve at half-maximal effect).
A short description of experiment [4]: qHTS assay to identify small molecule antagonists of the estrogen receptor alpha (ER-alpha) signaling pathway - cell viability counter screen (AID 743074; calls by dose curve;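 also: HEK293 cells carrying ER-alpha-UAS-bla reporter stimulated with 17beta-estradiol; nearly all actives have a fitted effect of over 45% in size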).
A short description of experiment [5]: qHTS assay to identify small molecule antagonists of the estrogen receptor alpha (ER-alpha) signaling pathway using the BG1 cell line - cell viability counter screen (AID 743081).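 Also: compound given together with 17beta-estradiol as the ER stimulus; series mostly up to about 70 µM; nearly all actives have a fitted effect of over 45% in size.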
Experiment [6] concerns the target Aromatase (Homo sapiens) (UniProt P11511). The experiment in a line: qHTS assay to identify aromatase inhibitors (AID 743083). Also: series mostly up to about 70 µM; nearly all actives have a fitted effect of over 55% in size.
Experiment [7] in a line: qHTS assay to identify aromatase inhibitors - cell viability counter screen (AID 743084).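 Also: cells stimulated with testosterone during compound exposure; nearly all actives have a fitted effect of over 55% in size.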
For experiment [8], the target named is Aryl hydrocarbon receptor (Homo sapiens) (UniProt P35869). Nature of the experiment: qHTS assay to identify small molecule that activate the aryl hydrocarbon receptor (AhR) signaling pathway (AID 743085).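 Also: HG2L7.5c1 human HepG2 liver cells with stably integrated DRE-driven firefly reporter; series mostly up to about 70 µM; nearly all actives have a fitted effect of over 15% in size.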 In a few lines:
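Luminescence (ONE-Glo) from a dioxin-responsive-element luciferase reporter in HG2L7.5c1 HepG2 cells after 24 hr compound exposure at 37C; viability measured by CellTiter-Fluor fluorescence beforehand.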

The nature of experiment [9]: qHTS assay to identify small molecule that activate the aryl hydrocarbon receptor (AhR) signaling pathway - cell viability counter screen (AID 743086). Also: series mostly up to about 70 µM; nearly all actives have a fitted effect of over 45% in size. A digest of the protocol: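 Cytotoxicity counter screen: CellTiter-Fluor signal (30 min, 37 C) in 4000 HepG2 cells/well carrying the DRE-luciferase reporter, following 24 h compound exposure at 37 C.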
Experiment [10] deals with Peroxisome proliferator-activated receptor gamma (Homo sapiens) (UniProt P37231). Nature of the experiment: qHTS assay to identify small molecule agonists of the peroxisome proliferator-activated receptor gamma (PPARg) signaling pathway (AID 743094; active = well fitted activation curve with a large enough effect in the signal ratio in the repeat runs, not every such curve was filed as active; the % refers to the signal ratio). In a few lines: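 Beta-lactamase FRET fluorescence was the read-out after a 1 h room-temperature substrate step, following 17 h compound treatment at 37C of HEK293H cells expressing a UAS-driven bla reporter responsive to PPARg.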
Chain of Peroxisome proliferator-activated receptor gamma (Homo sapiens) (P37231 whole entry, looked up): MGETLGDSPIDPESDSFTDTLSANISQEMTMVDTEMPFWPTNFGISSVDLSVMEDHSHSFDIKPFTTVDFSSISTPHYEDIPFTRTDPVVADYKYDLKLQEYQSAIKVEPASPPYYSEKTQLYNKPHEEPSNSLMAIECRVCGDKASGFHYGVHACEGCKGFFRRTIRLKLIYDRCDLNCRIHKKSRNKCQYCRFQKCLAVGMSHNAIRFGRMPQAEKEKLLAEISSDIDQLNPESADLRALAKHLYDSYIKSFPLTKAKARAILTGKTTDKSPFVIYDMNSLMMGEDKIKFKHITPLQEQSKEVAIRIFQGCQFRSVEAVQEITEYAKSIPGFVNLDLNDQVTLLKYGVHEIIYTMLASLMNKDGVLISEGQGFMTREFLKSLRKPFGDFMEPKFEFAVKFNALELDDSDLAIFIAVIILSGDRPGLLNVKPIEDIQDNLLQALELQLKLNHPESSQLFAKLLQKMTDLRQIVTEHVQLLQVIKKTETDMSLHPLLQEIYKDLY

A short description of experiment [11]: qHTS assay to identify small molecule antagonists of the peroxisome proliferator-activated receptor gamma (PPARg) signaling pathway - cell viability counter screen (AID 743194). Also: nearly all actives have a fitted effect of over 55% in size. A digest of the protocol: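 Viability was measured as CellTiter-Glo luminescence in GeneBLAzer PPARg UAS-bla HEK293H cells. These cells had been exposed 17 h at 37 C to compounds together with rosiglitazone at 50 nM final, with the beta-lactamase readout taken in the same wells.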

Experiment [12] is described as follows: qHTS assay for small molecule agonists of the antioxidant response element (ARE) signaling pathway (AID 743202; active = well fitted activation curve with a large enough effect in the signal ratio in the repeat runs, not every such curve was filed as active; the % refers to the signal ratio). In a few lines: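 Quantitative high-throughput format in HepG2 cells bearing an integrated ARE-beta-lactamase reporter. Compound exposure lasted 16 h at 37 C, and fluorescence was read 2 h after adding LiveBLAzer B/G substrate at room temperature.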

Experiment [13] in a line: qHTS assay for small molecule agonists of the antioxidant response element (ARE) signaling pathway - cell viability counter screen (AID 743203; calls by dose curve; also: nearly all actives have a fitted effect of over 55% in size). In a few lines:
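HepG2 cells carrying ARE-driven beta-lactamase; 2,000 cells/well; 5 hrs plating; compound pinned from DMSO; 16 hrs 37C/5% CO2; CellTiter-Glo added; 30 min RT; luminescence.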

Experiment [14] can be described thus: qHTS assay for small molecule activators of the heat shock response signaling pathway - cell viability counter screen (AID 743209). Also: nearly all actives have a fitted effect of over 50% in size. A digest of the protocol:
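Luminescence from CellTiter-Glo, added after the beta-lactamase FRET read, gave the viability signal. Cells were HSE-bla HeLa treated with DMSO-dissolved compounds for 5 h at 37 C following overnight plating.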

The nature of experiment [15]: qHTS assay for small molecule activators of the heat shock response signaling pathway (AID 743210; active = well fitted activation curve with a large enough effect in the signal ratio in the repeat runs, with a control signal flat, not every such curve was filed as active; the % refers to the signal ratio;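 also: HeLa cells with beta-lactamase reporter driven by heat shock elements; series mostly up to about 63 µM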). A digest of the protocol: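 HeLa HSE-bla cells, overnight plating; cpd in DMSO 5 h, 37 C; LiveBLAzer B/G FRET substrate 2.5 h RT; fluorescence intensity read.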
Experiment [16] concerns the target Estrogen receptor (Homo sapiens) (UniProt P03372). The experiment in a line: qHTS assay to identify small molecule antagonists of the estrogen receptor alpha (ER-alpha) signaling pathway (AID 743069; active = well fitted curve in the direction sought with a large enough effect in the signal ratio in the repeat runs, not every such curve was filed as active; the % refers to the signal ratio). A digest of the protocol: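 ER-alpha-UAS-bla GripTite HEK293 line; 2% charcoal-stripped FBS overnight; plated, 4 hr 37C/5% CO2; cpd in DMSO + 17beta-estradiol, 18 hr 37C; LiveBLAzer B/G FRET substrate 2 hr RT; fluorescence intensity.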

Experiment [17] shares this target. The experiment in a line: qHTS assay to identify small molecule agonists of the estrogen receptor alpha (ER-alpha) signaling pathway (AID 743075; calls by dose curve;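 also: HEK293 GripTite cells with ER-alpha and UAS-driven beta-lactamase reporter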).
The target is the same in experiment [18]. Nature of the experiment: qHTS assay to identify small molecule agonists of the estrogen receptor alpha (ER-alpha) signaling pathway using the BG1 cell line (AID 743079). Also: nearly all actives have a fitted effect of over 20% in size.
The nature of experiment [19]: qHTS assay to identify small molecule antagonists of the estrogen receptor alpha (ER-alpha) signaling pathway using the BG1 cell line (AID 743080; calls by dose curve;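 also: BG1 cells stimulated with 17beta-estradiol alongside compound; series mostly up to about 70 µM; nearly all actives have a fitted effect of over 25% in size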). A digest of the protocol: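 After 5 days in phenol-red-free 10% charcoal-stripped FBS medium, BG1-Luc-4E2 cells were seeded, left 24 h at 37 C, co-treated with compounds and 17beta-estradiol for 21.5 h, then assayed for viability and luciferase.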

Experiment [20] addresses Peroxisome proliferator-activated receptor gamma (Homo sapiens) (UniProt P37231). The experiment in a line: qHTS assay to identify small molecule antagonists of the peroxisome proliferator-activated receptor gamma (PPARg) signaling pathway (AID 743191; calls by dose curve; also: series mostly up to about 63 µM; nearly all actives have a fitted effect of over 30% in size). A digest of the protocol: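 Beta-lactamase reporter under UAS control in HEK293H PPARg-bla cells; compound treatment 17 h at 37C. Read-out: fluorescence intensity after 1 h room-temperature incubation with LiveBLAzer B/G FRET substrate.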

Chain of Aryl hydrocarbon receptor (Homo sapiens) (P35869 whole entry, looked up): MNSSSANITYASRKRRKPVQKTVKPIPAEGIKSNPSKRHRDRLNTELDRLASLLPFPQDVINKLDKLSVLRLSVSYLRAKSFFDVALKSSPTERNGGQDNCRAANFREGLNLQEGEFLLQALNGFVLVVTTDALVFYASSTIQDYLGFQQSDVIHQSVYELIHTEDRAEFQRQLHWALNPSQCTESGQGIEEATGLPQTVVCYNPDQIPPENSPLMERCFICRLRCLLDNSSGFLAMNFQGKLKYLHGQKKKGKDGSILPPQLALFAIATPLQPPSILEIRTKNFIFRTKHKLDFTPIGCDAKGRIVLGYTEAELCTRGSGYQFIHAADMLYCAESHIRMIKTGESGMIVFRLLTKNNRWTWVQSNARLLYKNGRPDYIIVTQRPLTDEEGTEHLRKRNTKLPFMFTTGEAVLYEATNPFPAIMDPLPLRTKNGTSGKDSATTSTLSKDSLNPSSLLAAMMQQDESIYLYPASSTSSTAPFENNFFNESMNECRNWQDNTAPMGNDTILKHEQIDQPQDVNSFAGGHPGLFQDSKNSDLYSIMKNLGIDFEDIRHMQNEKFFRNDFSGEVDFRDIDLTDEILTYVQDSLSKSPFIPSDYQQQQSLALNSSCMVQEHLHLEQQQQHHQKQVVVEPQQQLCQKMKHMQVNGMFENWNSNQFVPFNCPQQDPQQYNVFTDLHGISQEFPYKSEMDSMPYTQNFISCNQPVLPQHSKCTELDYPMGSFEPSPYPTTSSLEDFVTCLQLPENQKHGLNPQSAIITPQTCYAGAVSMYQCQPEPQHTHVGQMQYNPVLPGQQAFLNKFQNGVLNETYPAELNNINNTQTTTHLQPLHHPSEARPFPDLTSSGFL
Chain of Aromatase (Homo sapiens) (P11511 whole entry, looked up): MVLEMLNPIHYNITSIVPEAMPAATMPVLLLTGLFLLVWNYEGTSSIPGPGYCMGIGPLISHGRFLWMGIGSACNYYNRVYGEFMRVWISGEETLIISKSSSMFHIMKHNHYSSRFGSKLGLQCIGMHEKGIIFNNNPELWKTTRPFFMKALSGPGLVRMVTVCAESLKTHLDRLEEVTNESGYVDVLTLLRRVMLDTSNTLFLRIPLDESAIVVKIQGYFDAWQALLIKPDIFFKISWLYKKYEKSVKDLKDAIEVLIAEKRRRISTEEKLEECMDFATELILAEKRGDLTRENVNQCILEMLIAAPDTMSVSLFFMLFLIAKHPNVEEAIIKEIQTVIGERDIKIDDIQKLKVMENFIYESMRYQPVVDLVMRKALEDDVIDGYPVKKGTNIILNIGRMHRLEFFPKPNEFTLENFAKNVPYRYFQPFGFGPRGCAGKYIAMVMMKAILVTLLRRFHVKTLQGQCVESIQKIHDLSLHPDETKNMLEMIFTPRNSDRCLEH
Chain of Estrogen receptor (Homo sapiens) (P03372 whole entry, looked up): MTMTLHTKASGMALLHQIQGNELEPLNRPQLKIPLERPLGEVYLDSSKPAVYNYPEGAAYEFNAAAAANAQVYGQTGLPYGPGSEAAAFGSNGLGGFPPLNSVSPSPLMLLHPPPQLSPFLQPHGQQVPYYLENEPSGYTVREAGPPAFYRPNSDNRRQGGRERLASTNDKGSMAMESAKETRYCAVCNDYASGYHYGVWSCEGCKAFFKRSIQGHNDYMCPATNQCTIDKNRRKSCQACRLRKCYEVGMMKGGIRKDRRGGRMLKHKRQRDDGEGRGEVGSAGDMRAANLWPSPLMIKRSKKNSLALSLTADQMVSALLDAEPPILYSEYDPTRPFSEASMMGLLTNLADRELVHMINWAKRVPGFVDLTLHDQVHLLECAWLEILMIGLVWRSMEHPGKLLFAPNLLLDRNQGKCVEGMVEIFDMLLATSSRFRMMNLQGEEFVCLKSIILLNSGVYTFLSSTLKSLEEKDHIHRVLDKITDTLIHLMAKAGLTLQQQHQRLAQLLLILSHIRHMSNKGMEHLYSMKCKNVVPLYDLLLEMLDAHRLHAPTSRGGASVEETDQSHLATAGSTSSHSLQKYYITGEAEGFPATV

For the compound `O=c1[nH]c(=O)n([C@H]2CCCO2)cc1F`, the Potency entry in [1], in [2], in [3], in [5], in experiment [6] and in experiment [7] was “inactive” throughout. The Potency result in [8], in [12] and in experiment [15] was “inactive” throughout. Further, the compound was called inactive in experiment [4], in experiment [9], in experiment [10], in experiment [11], in experiment [13] and in experiment [14].

With `O=c1[nH]c(=O)n([C@H]2C[C@H](O)[C@@H](CO)O2)cc1Br`, the Potency result in experiment [1], in experiment [2], in experiment [3], in experiment [16], in experiment [17] and in [5] was “inactive” in each case. Moreover, the Potency result in experiment [6], in [7], in [8], in [12] and in [15] was “inactive” each time. In addition, the compound was called inactive in [4], in experiment [9], in [10], in experiment [13] and in experiment [14].

Consider `CC(C)(N)CO`, for which the Potency entry in experiment [1], in experiment [2], in [3], in experiment [16], in [17] and in [18] was “inactive” throughout. Further, the Potency entry in experiment [19], in [5], in experiment [6], in experiment [7], in experiment [8] and in experiment [12] was “inactive” in each case. Besides, the Potency entry in [15] was “inactive”. Also, the result in experiment [4], in [9], in experiment [10] and in experiment [13] was inactive.

For the compound `O=C1CCC(N2C(=O)c3ccccc3C2=O)C(=O)N1` (stereo not given), the Potency entry in experiment [1], in experiment [2], in experiment [3], in [5], in [6] and in experiment [7] was “inactive” in each case. The Potency result in [8], in [12] and in experiment [15] was “inactive” each time. For the same compound, the compound was called inactive in experiment [4], in experiment [9], in [10], in experiment [20] and in experiment [13].

In the case of `Cc1occc(=O)c1O`, the Potency entry in [1], in experiment [2], in experiment [5], in experiment [6], in experiment [7] and in experiment [8] was “inactive” throughout. The Potency result in experiment [12] and in experiment [15] was “inactive” in each case. Further, the Potency entry in experiment [3] is “inactive and 50.9 µM (active)”. For the same compound, the compound was called inactive in [4], in experiment [9], in experiment [10], in [20], in experiment [13] and in experiment [14].

Regarding `ON=C1CCCCC1`, the Potency entry in [1], in experiment [2], in experiment [3], in [5], in experiment [6] and in experiment [7] was “inactive” in each case. Further, the Potency entry in experiment [8], in experiment [12] and in experiment [15] was “inactive” each time. Besides, the compound was classed as inactive in [4], in experiment [9], in experiment [10], in experiment [11], in experiment [13] and in experiment [14].

As for `CC1CCC2CC1C2(C)C` (stereo not given), the Potency entry in experiment [1], in [2], in experiment [3], in experiment [5], in experiment [6] and in experiment [7] was “inactive” each time. Moreover, the Potency entry in experiment [8], in experiment [12] and in [15] was “inactive” throughout. In addition, the result in experiment [4], in experiment [9], in experiment [10], in [20], in experiment [13] and in experiment [14] was inactive.

Turning to `CCCCN(CCCC)CCCC`, the Potency entry in experiment [1], in experiment [2], in experiment [3], in [16], in [17] and in experiment [18] was “inactive” throughout. Moreover, the Potency result in experiment [19], in experiment [5], in experiment [6], in experiment [7], in experiment [8] and in experiment [12] was “inactive” each time. Moreover, the Potency entry in experiment [15] was “inactive”. Further, the call in experiment [4], in [9], in experiment [11] and in experiment [13] was inactive.

As to `O=C(O)c1ccc(C(=O)O)cc1`, the Potency entry in [1], in experiment [2], in experiment [3], in [5], in experiment [6] and in [7] was “inactive” throughout. Further, the Potency result in [8], in experiment [12] and in experiment [15] was “inactive” in each case. Moreover, the compound was classed as inactive in experiment [4], in experiment [9], in experiment [10], in experiment [20], in experiment [11] and in experiment [13]. In addition, the call in experiment [14] was inactive.

On to `CC(c1cc2ccccc2s1)N(O)C(N)=O` (stereo not given), for which the Potency entry in experiment [1], in [2], in experiment [3], in experiment [16], in experiment [17] and in experiment [18] was “inactive” in each case. For the same compound, the Potency result in experiment [19], in [5], in experiment [6], in experiment [7], in experiment [12] and in [15] was “inactive” throughout. Besides, the outcome in experiment [4], in [9], in experiment [11] and in [13] was inactive.

For `O=C(O)c1ccc2c(c1)C(=O)OC2=O`, the Potency entry in experiment [1], in experiment [2], in experiment [3], in experiment [16], in experiment [17] and in experiment [18] was “inactive” each time. Also, the Potency entry in experiment [19], in [5], in experiment [6], in [7], in [8] and in experiment [12] was “inactive” each time. Further, the Potency result in experiment [15] is “inactive”. Also, the compound was classed as inactive in [9], in experiment [10], in experiment [11] and in [13].

Consider `O=S(=O)(O)c1ccc2ccccc2c1`, for which the Potency result in experiment [1], in experiment [2], in [3], in experiment [16], in experiment [17] and in experiment [18] was “inactive” each time. In addition, the Potency result in [19], in experiment [5], in experiment [6], in [7], in experiment [12] and in [15] was “inactive” throughout. In addition, the outcome in experiment [4], in [9], in [10], in experiment [11] and in experiment [13] was inactive.
